# Results filed as inconclusive are left out. Activity calls are given as the source filed them. The calls were made as follows: active = hit-call score of the fitted dose curve at least 0.9, where 1 is the maximum; inconclusive = response in the unintended direction; inactive = score below 0.9.
# Biological target: human Protein Tyrosine Phosphatase Receptor Type B (PTPRB), PTPRB (gene 5787) (UniProt P23467)
# Test: NVS_ENZ_hPTPRB: NovaScreen (NVS) Enzymatic Assay for human Protein Tyrosine Phosphatase Receptor Type B (PTPRB) (AID 2283211)
# Outline: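 Recombinant human PTPRB with a fluorescent substrate, product separated by electrophoretic mobility shift; read 1 h after dosing. Primary screen in duplicate at 25 uM; actives then retested in concentration series; loss of signal versus DMSO.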
# human Protein Tyrosine Phosphatase Receptor Type B (PTPRB), PTPRB (gene 5787), sequence (P23467 whole entry, looked up): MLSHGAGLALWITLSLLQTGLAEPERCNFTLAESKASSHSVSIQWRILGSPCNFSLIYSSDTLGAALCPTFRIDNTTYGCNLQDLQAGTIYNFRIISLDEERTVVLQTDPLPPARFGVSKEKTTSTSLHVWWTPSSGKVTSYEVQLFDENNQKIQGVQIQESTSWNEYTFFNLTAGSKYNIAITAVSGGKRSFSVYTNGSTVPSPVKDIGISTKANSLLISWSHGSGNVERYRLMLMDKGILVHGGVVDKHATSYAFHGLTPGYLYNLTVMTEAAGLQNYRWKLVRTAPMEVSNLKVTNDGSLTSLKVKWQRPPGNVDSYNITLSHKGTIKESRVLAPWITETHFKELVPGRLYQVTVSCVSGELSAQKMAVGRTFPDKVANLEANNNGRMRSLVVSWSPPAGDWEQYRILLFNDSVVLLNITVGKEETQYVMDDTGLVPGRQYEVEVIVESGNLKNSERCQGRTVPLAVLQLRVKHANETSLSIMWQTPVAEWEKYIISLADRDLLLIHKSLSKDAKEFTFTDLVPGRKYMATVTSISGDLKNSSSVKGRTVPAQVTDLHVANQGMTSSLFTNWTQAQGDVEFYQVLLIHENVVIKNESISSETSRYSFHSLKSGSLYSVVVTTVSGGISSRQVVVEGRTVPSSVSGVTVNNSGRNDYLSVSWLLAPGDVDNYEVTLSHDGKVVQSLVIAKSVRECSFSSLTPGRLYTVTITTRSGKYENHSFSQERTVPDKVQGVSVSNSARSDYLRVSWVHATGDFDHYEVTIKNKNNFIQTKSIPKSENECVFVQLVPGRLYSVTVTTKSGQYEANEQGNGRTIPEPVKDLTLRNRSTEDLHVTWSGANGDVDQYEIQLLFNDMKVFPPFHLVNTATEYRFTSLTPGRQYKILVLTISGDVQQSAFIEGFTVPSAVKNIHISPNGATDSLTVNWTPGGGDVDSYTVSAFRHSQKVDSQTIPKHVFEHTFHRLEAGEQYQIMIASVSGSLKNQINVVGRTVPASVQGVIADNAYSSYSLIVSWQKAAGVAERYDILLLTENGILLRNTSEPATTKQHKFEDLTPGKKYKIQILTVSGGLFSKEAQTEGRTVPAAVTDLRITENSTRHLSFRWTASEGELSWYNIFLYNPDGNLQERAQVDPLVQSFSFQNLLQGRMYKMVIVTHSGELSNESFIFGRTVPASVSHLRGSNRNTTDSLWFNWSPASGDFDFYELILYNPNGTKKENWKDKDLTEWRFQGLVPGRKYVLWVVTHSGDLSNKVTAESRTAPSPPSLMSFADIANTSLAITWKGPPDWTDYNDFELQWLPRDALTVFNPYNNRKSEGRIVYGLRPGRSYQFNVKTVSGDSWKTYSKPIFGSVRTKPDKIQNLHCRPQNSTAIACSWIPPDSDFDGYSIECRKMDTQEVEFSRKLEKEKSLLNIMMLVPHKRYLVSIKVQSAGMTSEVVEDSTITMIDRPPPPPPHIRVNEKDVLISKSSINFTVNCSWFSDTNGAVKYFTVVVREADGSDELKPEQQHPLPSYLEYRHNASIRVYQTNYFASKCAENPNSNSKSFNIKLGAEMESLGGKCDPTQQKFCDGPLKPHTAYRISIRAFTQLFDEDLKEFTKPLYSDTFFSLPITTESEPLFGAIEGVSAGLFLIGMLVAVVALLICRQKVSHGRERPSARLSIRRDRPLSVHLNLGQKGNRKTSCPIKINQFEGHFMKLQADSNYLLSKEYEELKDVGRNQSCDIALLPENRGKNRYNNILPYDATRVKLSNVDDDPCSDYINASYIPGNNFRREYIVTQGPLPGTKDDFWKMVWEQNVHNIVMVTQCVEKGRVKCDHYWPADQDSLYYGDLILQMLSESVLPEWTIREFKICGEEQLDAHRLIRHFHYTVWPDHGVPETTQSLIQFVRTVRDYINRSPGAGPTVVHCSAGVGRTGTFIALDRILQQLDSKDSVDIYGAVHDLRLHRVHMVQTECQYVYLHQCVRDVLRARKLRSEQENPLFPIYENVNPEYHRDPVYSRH
row,SMILES,outcome
1,Clc1cc(Cl)c2c(c1)N=C1CCCCCN1C2,inactive
2,CC/C(=C(/CC)c1ccc(O)cc1)c1ccc(O)cc1,inactive
3,CCCCCCCCCC(=O)O,inactive

# Biological target: human Rho Associated Coiled-coil Containing Protein Kinase 1 (ROCK1), ROCK1 (gene 6093) (UniProt Q13464)
# Sequence (Q13464 whole entry, looked up): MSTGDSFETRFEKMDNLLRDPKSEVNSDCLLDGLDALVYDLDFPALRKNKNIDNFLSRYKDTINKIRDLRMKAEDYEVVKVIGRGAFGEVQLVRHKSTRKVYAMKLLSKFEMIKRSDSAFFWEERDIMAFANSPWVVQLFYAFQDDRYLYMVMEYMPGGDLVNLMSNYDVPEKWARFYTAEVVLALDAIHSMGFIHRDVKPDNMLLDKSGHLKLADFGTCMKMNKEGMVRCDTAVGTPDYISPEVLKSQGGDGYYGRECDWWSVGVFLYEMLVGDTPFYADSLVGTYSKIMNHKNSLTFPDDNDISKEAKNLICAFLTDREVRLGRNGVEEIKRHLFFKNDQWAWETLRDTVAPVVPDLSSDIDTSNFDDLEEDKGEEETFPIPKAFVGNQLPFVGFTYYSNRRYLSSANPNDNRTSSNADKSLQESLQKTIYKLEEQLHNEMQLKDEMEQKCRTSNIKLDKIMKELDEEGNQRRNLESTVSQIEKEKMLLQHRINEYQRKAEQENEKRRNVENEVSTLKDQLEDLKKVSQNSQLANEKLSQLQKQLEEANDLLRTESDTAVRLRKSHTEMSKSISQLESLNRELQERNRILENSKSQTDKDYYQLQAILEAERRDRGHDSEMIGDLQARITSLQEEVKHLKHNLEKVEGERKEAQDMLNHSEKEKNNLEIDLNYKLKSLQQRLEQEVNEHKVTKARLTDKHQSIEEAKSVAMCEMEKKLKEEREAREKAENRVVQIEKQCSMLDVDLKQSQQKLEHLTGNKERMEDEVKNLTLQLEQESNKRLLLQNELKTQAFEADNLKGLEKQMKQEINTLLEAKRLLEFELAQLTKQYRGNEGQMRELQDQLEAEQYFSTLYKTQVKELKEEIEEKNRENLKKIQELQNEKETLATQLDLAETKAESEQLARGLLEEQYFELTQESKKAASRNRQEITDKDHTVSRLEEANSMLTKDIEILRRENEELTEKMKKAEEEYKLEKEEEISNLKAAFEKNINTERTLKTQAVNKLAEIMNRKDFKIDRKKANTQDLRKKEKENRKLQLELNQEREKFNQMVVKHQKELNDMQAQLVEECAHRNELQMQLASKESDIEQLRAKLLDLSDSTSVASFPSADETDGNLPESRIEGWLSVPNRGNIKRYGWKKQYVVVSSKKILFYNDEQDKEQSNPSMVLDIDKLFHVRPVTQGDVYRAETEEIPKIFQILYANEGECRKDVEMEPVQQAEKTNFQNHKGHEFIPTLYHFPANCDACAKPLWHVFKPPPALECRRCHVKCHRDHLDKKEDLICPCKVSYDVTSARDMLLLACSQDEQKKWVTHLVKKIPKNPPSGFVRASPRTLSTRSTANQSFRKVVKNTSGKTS
# Test: NVS_ENZ_hROCK1: NovaScreen (NVS) Enzymatic Assay for human Rho Associated Coiled-coil Containing Protein Kinase 1 (ROCK1) (AID 2283214)
# Outline: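 Compounds first run in duplicate at 25 uM against recombinant human ROCK1, then followed in concentration series. Kinase activity was read 1 h post-dosing by fluorescence with mobility-shift separation, as signal loss relative to DMSO.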
row,SMILES,outcome
1,OCCO,inactive
2,COc1cc(C(=O)NC2CCN(C)CC2)ccc1Nc1ncc2c(n1)N(C1CCCC1)CC(F)(F)C(=O)N2C,inactive
3,CC(C)(c1cc(Br)c(O)c(Br)c1)c1cc(Br)c(O)c(Br)c1,inactive

# Biological target: human Sirtuin 2 (SIRT2), SIRT2 (gene 22933) (UniProt Q8IXJ6)
# Sequence (Q8IXJ6 whole entry, looked up): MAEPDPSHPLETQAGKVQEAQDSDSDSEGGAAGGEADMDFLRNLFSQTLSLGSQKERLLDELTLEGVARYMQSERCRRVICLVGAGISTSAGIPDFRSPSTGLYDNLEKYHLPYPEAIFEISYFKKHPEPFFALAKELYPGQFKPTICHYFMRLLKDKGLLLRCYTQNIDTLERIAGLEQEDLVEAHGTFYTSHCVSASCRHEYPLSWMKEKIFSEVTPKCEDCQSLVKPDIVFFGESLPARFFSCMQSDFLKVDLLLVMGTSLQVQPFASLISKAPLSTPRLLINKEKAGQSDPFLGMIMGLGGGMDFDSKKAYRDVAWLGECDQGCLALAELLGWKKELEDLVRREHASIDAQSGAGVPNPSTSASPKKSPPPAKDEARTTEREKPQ
# Test: NVS_ENZ_hSIRT2: NovaScreen (NVS) Enzymatic Assay for human Sirtuin 2 (SIRT2) (AID 2283217)
# Outline: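 Single-point duplicate screen at 25 uM, then concentration-response (max 50 uM) for chemicals passing threshold. Enzyme activity of recombinant human SIRT2 measured after 1 hr by fluorescence with mobility-shift separation of product; DMSO baseline.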
SMILES,outcome,AC50
CCCCCCCCN(C)CCCCCCCC,inactive,
O=C1c2ccccc2C(=O)N1CCc1noc(-c2ccc(CN3CCCCCC3)s2)n1,inactive,
O=C(O)Cn1c(=O)n(Cc2ccc(Br)cc2F)c(=O)c2ccc(Cl)cc21,inactive,
NC(=O)c1nc(-c2cccc(-c3cc(F)ccc3OCC(F)(F)C(F)(F)F)c2)n[nH]1,inactive,
COc1cc(C(=O)NC2CCN(C)CC2)ccc1Nc1ncc2c(n1)N(C1CCCC1)CC(F)(F)C(=O)N2C,inactive,
CC(C)(C)c1csc(-c2cc3cc(OCc4ccccc4CC(=O)O)ccc3o2)n1,inactive,
CC(=O)N1CCN(c2ccc(OC[C@H]3CO[C@](Cn4ccnc4)(c4ccc(Cl)cc4Cl)O3)cc2)CC1,,6460 nM (active)

# Biological target: human Sirtuin 1 (SIRT1), SIRT1 (gene 23411) (UniProt Q96EB6)
# Test: NVS_ENZ_hSIRT1: NovaScreen (NVS) Enzymatic Assay for human Sirtuin 1 (SIRT1) (AID 2283219)
# Outline: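 Cell-free recombinant SIRT1 with a fluorescent substrate; substrate and product separated by electrophoretic mobility shift and read by fluorescence intensity, 1 h after dosing. Primary screen at 25 uM in duplicate; hits re-run in concentration-response up to 50 uM, relative to DMSO.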
row,SMILES,outcome
1,O=c1c(-c2ccc(O)cc2)coc2cc(O)cc(O)c12,inactive
2,COc1ccc2cc(S(=O)(=O)N[C@H](CC(=O)N[C@H](Cc3ccc(CN4[C@H](C)CCC[C@@H]4C)cc3)C(=O)N(C)C(C)C)c3ccc4c(c3)OCO4)ccc2c1,inactive
3,CN1C(=O)N(c2ccccc2Br)Cc2cnc(Nc3ccc4c(c3)OCC(CO)O4)nc21 (configuration not stated),inactive
4,Oc1ccc2ccccc2c1,inactive
5,CC(=O)N1CCN(c2ccc(OC[C@H]3CO[C@](Cn4ccnc4)(c4ccc(Cl)cc4Cl)O3)cc2)CC1,inactive
6,CCCCCCCCCC(=O)O,inactive

# Biological target: human Sirtuin 3 (SIRT3), SIRT3 (gene 23410) (UniProt Q9NTG7)
# Sequence (Q9NTG7 whole entry, looked up): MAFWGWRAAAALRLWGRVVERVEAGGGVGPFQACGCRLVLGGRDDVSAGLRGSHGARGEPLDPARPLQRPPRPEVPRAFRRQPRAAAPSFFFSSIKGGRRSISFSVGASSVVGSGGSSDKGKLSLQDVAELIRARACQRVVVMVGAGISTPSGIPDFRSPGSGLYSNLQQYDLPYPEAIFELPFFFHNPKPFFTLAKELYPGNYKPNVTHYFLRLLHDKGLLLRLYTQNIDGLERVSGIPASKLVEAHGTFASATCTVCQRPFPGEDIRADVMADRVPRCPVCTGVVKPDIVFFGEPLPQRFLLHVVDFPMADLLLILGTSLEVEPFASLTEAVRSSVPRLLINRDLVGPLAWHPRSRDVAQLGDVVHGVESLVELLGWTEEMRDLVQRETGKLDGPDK
# Test: NVS_ENZ_hSIRT3: NovaScreen (NVS) Enzymatic Assay for human Sirtuin 3 (SIRT3) (AID 2283222)
# Outline: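 Cell-free enzyme assay with recombinant protein and fluorescent substrate, product separated by electrophoretic mobility shift; read 1 hour after dosing. Screened in duplicate at 25 uM, then singleton concentration-response up to 50 uM; loss of signal versus DMSO.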
SMILES,outcome,AC50
O=C1c2ccccc2C(=O)N1CCc1noc(-c2ccc(CN3CCCCCC3)s2)n1,inactive,
CCN(CC)C(=O)c1cc(S(=O)(=O)Cc2ccccc2)c(N2CCC(c3ccccc3)CC2)cc1N(CC)CCN(C)C,,4570 nM (active)
NC(=O)c1nc(-c2cccc(-c3cc(F)ccc3OCC(F)(F)C(F)(F)F)c2)n[nH]1,inactive,
Cc1oc2c(NC(=O)c3c(Cl)cccc3Cl)cccc2c1C(C)(C)O,inactive,
Cc1occc1C(=O)Nc1ccc(C(=O)N2CCC(F)(F)/C(=C\C(=O)N3CCC(N4CCCCC4)CC3)c3ccccc32)cc1,inactive,
O=C(Nc1ccc(Cl)cc1)Nc1ccc(Cl)c(Cl)c1,inactive,
O=C1O[C@H]([C@@H](O)CO)C(O)=C1O,inactive,

# Biological target: human SRC Proto-Oncogene, Non-receptor Tyrosine Kinase (SRC), SRC (gene 6714) (UniProt P12931)
# Sequence (P12931 whole entry, looked up): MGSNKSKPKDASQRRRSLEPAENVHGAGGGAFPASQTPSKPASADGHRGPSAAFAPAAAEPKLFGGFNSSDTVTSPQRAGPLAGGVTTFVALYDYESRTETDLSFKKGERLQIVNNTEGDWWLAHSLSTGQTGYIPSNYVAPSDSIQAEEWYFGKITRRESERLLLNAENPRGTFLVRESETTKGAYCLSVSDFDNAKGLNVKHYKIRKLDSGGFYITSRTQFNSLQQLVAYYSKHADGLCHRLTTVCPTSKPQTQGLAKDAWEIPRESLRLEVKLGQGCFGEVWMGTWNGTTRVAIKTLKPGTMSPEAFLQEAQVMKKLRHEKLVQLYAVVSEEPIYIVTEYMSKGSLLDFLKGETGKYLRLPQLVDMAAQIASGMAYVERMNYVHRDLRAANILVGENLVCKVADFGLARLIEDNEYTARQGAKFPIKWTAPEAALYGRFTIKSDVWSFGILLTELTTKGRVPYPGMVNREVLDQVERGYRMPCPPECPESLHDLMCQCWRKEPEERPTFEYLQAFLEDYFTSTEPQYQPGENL
# Test: NVS_ENZ_hSRC: NovaScreen (NVS) Enzymatic Assay for human SRC Proto-Oncogene, Non-receptor Tyrosine Kinase (SRC) (AID 2283223)
# Outline: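 Compounds passing 30% inhibition at 25 uM (duplicate) were titrated to a top concentration of 50 uM. Enzyme activity read by fluorescence with mobility-shift substrate/product separation after 1 h; DMSO baseline.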
SMILES,outcome,AC50
Cc1cccc2ccccc12,inactive,
CN1C(=O)N(c2ccccc2Br)Cc2cnc(Nc3ccc4c(c3)OCC(CO)O4)nc21 (configuration not stated),,2.29 nM (active)
c1ccc2ccccc2c1,inactive,

# Biological target: human Tropomyosin Receptor Kinase A (TRKA), NTRK1 (gene 4914) (UniProt P04629)
# Test: NVS_ENZ_hTrkA: NovaScreen (NVS) Enzymatic Assay for human Tropomyosin Receptor Kinase A (TRKA) (AID 2283224)
# Outline: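 Compounds were screened at 25 uM in duplicate, then concentration series to a 50 uM top for those meeting threshold (e.g. 30% inhibition). Enzyme was recombinant human TrkA, incubated 1 h. Product formation was quantified by fluorescence after mobility-shift separation.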
SMILES,AC50,outcome
CN1C(=O)N(c2ccccc2Br)Cc2cnc(Nc3ccc4c(c3)OCC(CO)O4)nc21 (configuration not stated),493 nM (active),
CCCCCCCCCC(=O)O,,inactive
O=C(O)Cc1cc(I)c(Oc2ccc(O)c(I)c2)c(I)c1,2580 nM (active),

# — PubChem BioAssay (EPA / NIEHS)
